# Measurements reported in article PMC11062922 (Nature Chemical Biology, 2023).
# Read-outs that look alike come from different tables or passages of the source.
# Experiments:
# Design in all cases: species or system human, MV4-11 + K-562 + COLO205 + SK-N-BE2 + OVCAR-8
# [1] = test system: DDR2; details: read-out: apparent Kd, n = 1
# [2] = test system: MAPK14; details: read-out: apparent Kd, compound concentrations: 100 nM and 1000 nM (sheet 'Samples'), n = 1
# [3] = test system: MAPK9; details: read-out: apparent Kd, n = 1
# [4] = test system: PRKD2; details: read-out: apparent Kd; compound concentrations:100 nM and 1000 nM (sheet 'Samples'); n = 1
# [5] = test system: TGFBR1; details: read-out: apparent Kd, n = 1
# [6] = test system: AKT1; details: read-out: apparent Kd; compound concentrations: 100 nM and 1000 nM (sheet 'Samples'), CATDS: 9.7335035775878098E-2; n = 1
# [7] = test system: AURKB; details: read-out: apparent Kd, compound concentrations: 100 nM and 1000 nM (sheet 'Samples'), n = 1
# [8] = test system: FLT4; details: read-out: apparent Kd, compound concentrations: 100 nM and 1000 nM (sheet 'Samples'), n = 1
# [9] = test system: AKT2; details: read-out: apparent Kd; compound concentrations: 100 nM and 1000 nM (sheet 'Samples'), CATDS: 2.19467490651379E-2; n = 1
# [10] = test system: CDK17; details: read-out: apparent Kd; compound concentrations: 100 nM and 1000 nM (sheet 'Samples'), CATDS: 2.3617209164995101E-2; n = 1
# [11] = test system: BTK; details: read-out: apparent Kd, compound concentrations: 100 nM and 1000 nM (sheet 'Samples'), n = 1
# [12] = test system: RIOK2; details: read-out: apparent Kd; compound concentrations:100 nM and 1000 nM (sheet 'Samples'); n = 1
# [13] = test system: BMPR1B; details: read-out: apparent Kd; compound concentrations: 100 nM and 1000 nM (sheet 'Samples'), CATDS: 1.50633752553141E-2; n = 1
# [14] = test system: JAK2; details: read-out: apparent Kd; compound concentrations: 100 nM and 1000 nM (sheet 'Samples'), CATDS: 1.0777709602795499E-2; n = 1
# [15] = test system: PLK4; details: read-out: apparent Kd; compound concentrations: 100 nM and 1000 nM (sheet 'Samples'), CATDS: 5.6526690593712202E-2; n = 1
# [16] = compound concentrations:100 nM and 1000 nM (sheet 'Samples')
compound,measurement,setting,value
Fc1ccc(-c2c(-c3ccncc3)[nH]c3nccnc23)cc1 [RO1155697-000],potency estimated from few doses,[1]; [16],886 nM
same,potency estimated from few doses,[2]; CATDS: 5.8125054995699497E-2,449 nM
same,potency estimated from few doses,[3]; [16],368 nM
same,potency estimated from few doses,[4],962 nM
same,potency estimated from few doses,[5]; [16],1950 nM
COc1ccc(-c2nc3n(c2-c2ccncc2)CCC3)cc1.COc1ccc(-c2nc3n(c2-c2ccncc2)CCC3)cc1.O=S(=O)(O)O.O=S(=O)(O)O [SKF-104493-B2],potency estimated from few doses,[6],2500 nM
same,potency estimated from few doses,[2]; CATDS: 0.181046976908248,687 nM
CN1CCN(Cc2ccc(NC(=O)Nc3ccc(N(C)c4ccnc(Nc5ccc(CS(C)(=O)=O)cc5)n4)cc3)cc2)CC1.Cl [GW827654A],potency estimated from few doses,[7]; CATDS: 4.55704320916199E-2,700 nM
same,potency estimated from few doses,"[1]; compound concentrations: 100 nM and 1000 nM (sheet 'Samples'), CATDS: 5.9738771402131699E-2",348 nM
same,potency estimated from few doses,[8]; CATDS: 0.106760971330705,109 nM
O=S(=O)(CCOCc1ccc(-c2ccc3ncnc(Nc4ccc(OCc5cccc(F)c5)c(Cl)c4)c3c2)o1)c1ccccc1 [GW615311X],potency estimated from few doses,[9],2450 nM
same,potency estimated from few doses,[10],2010 nM
same,potency estimated from few doses,[2]; CATDS: 2.8626143180457999E-2,1290 nM
same,potency estimated from few doses,"[3]; compound concentrations: 100 nM and 1000 nM (sheet 'Samples'), CATDS: 2.2235644452826799E-2",2360 nM
NS(=O)(=O)CCc1cccc(Nc2nccc(-c3c(-c4cccc(NC(=O)c5c(F)cccc5F)c4)nn4ccccc34)n2)c1 [GSK336735A],potency estimated from few doses,[7]; CATDS: 5.6735057475689701E-2,1260 nM
same,potency estimated from few doses,[11]; CATDS: 6.9613472327250694E-2,756 nM
COc1cc(/C=N/Nc2ncnc3[nH]ncc23)ccc1O [GW578748X],potency estimated from few doses,[12],1600 nM
CN1CCc2ccc(Nc3nccc(-c4c(-c5cccc(NC(=O)c6c(F)cccc6F)c5)nc5ccccn45)n3)cc2C1.Cl [GSK1010829B],potency estimated from few doses,[11]; CATDS: 5.3394659124358E-2,497 nM
CNC(=O)c1ccccc1Nc1nc(Nc2cccc(CS(C)(=O)=O)c2)ncc1C.O=CO [GSK1520489A],potency estimated from few doses,[7]; CATDS: 5.1121534714452903E-2,22.6 nM
same,potency estimated from few doses,[13],288 nM
same,potency estimated from few doses,[11]; CATDS: 3.3529613297139299E-2,46.5 nM
same,potency estimated from few doses,"[1]; compound concentrations: 100 nM and 1000 nM (sheet 'Samples'), CATDS: 1.3086276372357399E-2",443 nM
same,potency estimated from few doses,[8]; CATDS: 2.0677135389333402E-2,127 nM
same,potency estimated from few doses,[14],917 nM
same,potency estimated from few doses,"[3]; compound concentrations: 100 nM and 1000 nM (sheet 'Samples'), CATDS: 1.0219205948468601E-2",1170 nM
same,potency estimated from few doses,[15],19.3 nM
same,potency estimated from few doses,"[5]; compound concentrations: 100 nM and 1000 nM (sheet 'Samples'), CATDS: 9.4696036955239198E-3",1790 nM
